Assay outcomes (PubChem)
Pf growth 96h = Primary qHTS for delayed death inhibitors of the malarial parasite plastid, 96 hour incubation. AID 504834, 2011. 6.9% of 320,000 active. Potency, µM (titrated, usually from 28.7 µM), usual class: inhibitors. P. falciparum luciferase reporter growth, 96 h
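Infected RBCs, 2% Hct / 0.05% parasitemia final; luciferase-reporter P. falciparum; cpd 96 h, 37 C, 5% CO2; luciferase detection reagent; luminescence.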
AMA1 RON2 block = qHTS for Inhibitors of AMA1-RON; Towards Development of Antimalarial Drug Lead: Primary Screen | Potency, µM (highest dose often 58.2 µM), usual class: inhibitors | AID 720542, 2013 | 0.2% of 360,000 active | AlphaScreen AMA1-biotinylated RON2 peptide binding; further: nearly all actives have a fitted effect of over 45% in size
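AMA1 (3D7) with his tag at 25 nM final met compounds first, then biotinylated RON2 peptide at 25 nM; detection used donor plus acceptor beads, 10 µg/mL apiece, read by AlphaScreen after 30 min at room temperature.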
HCV inhibitor = qHTS Assay for Inhibitors of Hepatitis C Virus (HCV). Huh7.5.1 HCVcc-Cre infection, luciferase reporter, 44 h. Potency, µM (top dose mostly 41.8 µM), hits mostly inhibitors. 3.4% of 340,000 active
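Reporter virus HCVcc-Cre (~0.5 moi) infects cells exposed to compound; seeding density 1,000 cells/well with 4 h settling beforehand. Luminescence, 15 sec read, taken 44 h post-infection following a 15 min RT substrate incubation.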
Pf growth 48h = Primary qHTS for delayed death inhibitors of the malarial parasite plastid, 48 hour incubation. 5.9% of 310,000 active. Potency, µM (top dose mostly 28.7 µM), usual class: inhibitors. P. falciparum luciferase growth in erythrocytes, 48 h
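Read-out is firefly luciferase luminescence from an integrated reporter in P. falciparum, so falling signal marks reduced parasite growth. Infected erythrocytes were at 2% hematocrit and 0.1% parasitemia (final) in Albumax-supplemented RPMI 1640.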
Of the large screens only hits and unclear results are named; the others gave an inactive call. An excerpt weighted towards active compounds, which were near 11% of everything screened. The call rests on the fitted dose curve; in most records, active means well fitted curve in the direction sought with a large enough effect; inconclusive means small, poorly fitted or top-dose-only effect, or another doubt; inactive means no such curve, though single readings can be large; an effect the other way counts as inactive or inconclusive.

CCC(C)(C(=O)NC1CCCCC1)N(Cc1cccs1)C(=O)c1ccccn1 (stereo not drawn)	Pf growth 96h inconclusive
O=C(CSc1ccc(S(=O)(=O)N2CCCC2)cn1)Nc1ccc([N+](=O)[O-])cc1C(F)(F)F	HCV inhibitor 13µM (no result: Pf growth 96h, Pf growth 48h)
Cc1ccc2c(c1)sc(-c1ccc(N(C)C)cc1)[n+]2C	Pf growth 96h inconclusive, HCV inhibitor 3.5µM
COC(=O)[C@H]1[C@H](C(=O)OC)[C@@H](C(=O)OC)N(c2ccc(OC)cc2)[C@@H]1C(=O)OC	none
Cc1cccc(NC(=O)c2ccc(CN3CCc4ccccc4C3)cc2)c1C	Pf growth 96h inconclusive, HCV inhibitor inconclusive
COc1ccc2c(c1)cc(C(=O)N[C@@H](CCSC)C(=O)N1CCC[C@H]1C(=O)O)n2C	none
Cn1cc(CN2CC3C[C@@H]4CC2C[C@H](C3)C4)c(-c2ccc3c(c2)OCCO3)n1	Pf growth 96h 12µM
O=C(NC1CCCCC1)C(c1cccnc1)N(CCc1ccccc1)C(=O)Cc1cccs1 (stereo not drawn)	Pf growth 48h 13.1µM
COC(=O)[C@]12CCCCC=C1N(Cc1ccc(Cl)cc1Cl)C(=O)[C@H](CC(=O)N1CCSCC1)C2	none (no result: Pf growth 96h, HCV inhibitor, Pf growth 48h)
CCc1cc(C(=O)N=Nc2c(O)[nH]c3ccc([N+](=O)[O-])cc23)c2ccccc2n1	Pf growth 96h inconclusive, HCV inhibitor inconclusive
CC1=CC(C)(C)Nc2ccc(OC(=O)CN3C(=O)c4ccccc4C3=O)cc21	AMA1 RON2 block inconclusive, HCV inhibitor 25.1µM, Pf growth 48h 14.7µM
O=C(c1ccc(Cn2cc([N+](=O)[O-])cn2)o1)N1CCCCCC1	none
C#CCCc1cscc1/C=[N+](\[O-])c1ccc(C(=O)OCC)cc1	Pf growth 96h inconclusive, HCV inhibitor inconclusive, Pf growth 48h 8.3µM
Cc1ccc(C(=O)OCC(=O)NCc2ccco2)cc1C	none
O=C(/C=C/c1ccccc1)Nn1c(-c2cccs2)nc2ccccc2c1=O	none
COc1ccc(NC(=S)Nc2cccc(C)n2)cc1	Pf growth 96h inconclusive, HCV inhibitor inconclusive, Pf growth 48h 4.7µM
COc1ccc(Nc2nc(N3CCN(S(=O)(=O)N(C)C)CC3)nc3ccccc23)cc1	Pf growth 96h 8.3µM, HCV inhibitor 11µM, Pf growth 48h 10µM
Oc1cc2ccccc2nc1-c1ccccc1Cl	Pf growth 96h inconclusive, Pf growth 48h 7.38µM
Cc1oc(-c2ccccc2F)nc1CS(=O)CC(=O)NCc1ccc(Cl)cc1 (stereo not drawn)	none
Cn1c(=O)c2c(nc(N3CCN(c4ccccn4)CC3)n2Cc2ccccc2Cl)n(C)c1=O	Pf growth 96h 13µM, HCV inhibitor inconclusive, Pf growth 48h 9.3µM
Cc1c(C(=O)NN2CCCCC2)nn(-c2ccc(Cl)cc2Cl)c1-c1ccc(Cl)cc1	Pf growth 96h 8.5µM, Pf growth 48h inconclusive (no result: AMA1 RON2 block, HCV inhibitor)
CC1=C(C(=O)Nc2ccccc2C)C(c2ccc(C)o2)n2c(s/c(=C/c3ccccc3)c2=O)=N1 (stereo not drawn)	HCV inhibitor inconclusive, Pf growth 48h 2.94µM (no result: Pf growth 96h)
Cc1nc(N2CCCC2)c2nnn(Cc3ccccc3Cl)c2n1	none
CCC(C)NCCCCOc1ccc(C)cc1[N+](=O)[O-] (stereo not drawn)	HCV inhibitor inconclusive
CC(=O)OCC1=C(C(=O)O)N2C(=O)C(NC(=O)c3ccc(COc4cccc(Cl)c4Cl)o3)C2SC1 (stereo not drawn)	Pf growth 48h inconclusive
Cc1cc(/C=C2\C(=O)NC(=O)N(Cc3ccccc3Cl)C2=O)c(C)n1-c1ccc(C(=O)O)cc1	Pf growth 96h 1.85µM
C#CCN(C)CC/C=C1\c2ccccc2CSc2ccccc21	Pf growth 96h inconclusive, AMA1 RON2 block inconclusive, HCV inhibitor inconclusive, Pf growth 48h 13µM
CSc1ccccc1OCc1cc(C(=O)NC(C)Cc2cccc(C)n2)no1 (stereo not drawn)	Pf growth 96h inconclusive, HCV inhibitor inconclusive, Pf growth 48h 10µM
COc1ccc(/C=C(\NC(=O)c2ccc(C)cc2)C(=O)Nc2c(C)n(C)n(-c3ccccc3)c2=O)cc1	none
O=C(NC(=S)Nc1ccc(-c2ccccc2)cc1)c1ccccc1	none (no result: Pf growth 96h, Pf growth 48h)
CCN(CCCNc1cc2c(c(N)c1S(=O)(=O)O)C(=O)c1ccccc1C2=O)c1ccccc1	AMA1 RON2 block 14µM (no result: Pf growth 96h, HCV inhibitor, Pf growth 48h)
COc1ccc2[nH]cc(CCn3ccc(O)c(C/C=C/c4ccccc4)c3=O)c2c1	Pf growth 96h inconclusive, AMA1 RON2 block inconclusive, HCV inhibitor inconclusive, Pf growth 48h 9.28µM
Cc1ccc(C)c(NC(=O)CN(C)C(=O)c2cc3ccccc3o2)c1	Pf growth 96h 3.3µM, Pf growth 48h 2.3µM
COc1ccc(C(=O)c2c3ccc(C(F)(F)F)cc3[n+]([O-])n2CCCN)cc1	Pf growth 96h inconclusive, Pf growth 48h 11.7µM
O=S(=O)(Cc1cc(Oc2ccccc2)nc(-c2ccccc2)n1)c1ccccc1	none
Cc1ccc(S(=O)(=O)N(C)CCCC(=O)NC(C)(C)C)cc1	none
Cc1cn([C@H]2C[C@H](O)[C@@H](CCC(=O)NCC(c3ccccc3)c3ccccc3)O2)c(=O)[nH]c1=O	none (no result: Pf growth 96h, HCV inhibitor, Pf growth 48h)
Cc1ccccc1OCCCCCNCCO	HCV inhibitor inconclusive (no result: Pf growth 96h)
Cc1cc(NC(=O)c2ccc(Cl)c(S(=O)(=O)N3CCCCC3)c2)no1	HCV inhibitor inconclusive, Pf growth 48h inconclusive
Cc1cc(C)c(C(=O)N(C)CC2CCCN(CCc3ccccc3F)C2)o1 (stereo not drawn)	Pf growth 48h inconclusive (no result: HCV inhibitor)
O=C(NCc1ccccc1)C(c1ccccc1F)n1c(=O)c(-c2ccco2)nc2ccccc21 (stereo not drawn)	none (no result: Pf growth 96h, HCV inhibitor, Pf growth 48h)
COCCOc1ccc(C(F)(F)F)cc1NC(=O)COC(=O)c1c(C)noc1C	Pf growth 96h 4.7µM, Pf growth 48h 9.3µM
CCOC(=O)C1=CC[C@@H](c2ccccc2)N(S(=O)(=O)c2ccc(C)cc2)[C@H]1C=C(C)C	none (no result: Pf growth 96h, HCV inhibitor, Pf growth 48h)
CC1CCN(c2nncc3ccccc23)CC1	Pf growth 96h 6.57µM, Pf growth 48h inconclusive
O=C(c1cccs1)c1cn(Cc2ccccc2Cl)c2ccccc12	Pf growth 96h inconclusive, HCV inhibitor inconclusive (no result: Pf growth 48h)
CN(CC1CCCN(CCc2cccc(C(F)(F)F)c2)C1)C(=O)c1ccco1 (stereo not drawn)	none
CC(C)Cc1nc(N2CCN(C(=O)c3ccco3)CC2)c(C#N)c2c1CCC2	HCV inhibitor inconclusive, Pf growth 48h 2.3µM
COc1ccc(NC(=O)[C@@H]2O[C@H](CO)[C@H](O)[C@H](O)[C@H]2O)cc1F	none (no result: Pf growth 96h, HCV inhibitor, Pf growth 48h)
COc1ccc(CCNC(=O)c2cc3c(=O)n(C)c4ccccc4c3n2C)c(OC)c1	Pf growth 96h inconclusive, HCV inhibitor inconclusive, Pf growth 48h inconclusive
Cc1cc(C(F)F)n2nc(C(=O)Nc3sc4c(c3C#N)CCC(C)C4)nc2n1 (stereo not drawn)	none
Cc1cccc(Nc2nc(NCc3ccco3)c3ccccc3n2)c1	Pf growth 96h inconclusive, AMA1 RON2 block inconclusive, HCV inhibitor 6.3µM, Pf growth 48h 0.66µM
CCOC(=O)[C@]12CCC=C1N(CCC1=CCCCC1)C(=O)[C@H](CC(=O)N1CCN(C(=O)c3ccco3)CC1)C2	none (no result: Pf growth 96h, HCV inhibitor, Pf growth 48h)
C=CCSC(=C(C#N)C#N)c1cc2c([nH]1)CCCC2	HCV inhibitor 13µM, Pf growth 48h inconclusive (no result: Pf growth 96h)
C[n+]1c(-c2ccccc2)cc2c(=Cc3ccccc3)c3ccccc3n21	AMA1 RON2 block 16µM, HCV inhibitor inconclusive (no result: Pf growth 96h, Pf growth 48h)
